From PubChem BioAssay (NCATS) come the findings set out here.

Structures are written as SMILES. Where “and” joins values, the source holds several entries; their conditions need not be identical. Equal values may be shown once. Inconclusive results are not listed. Calls of active or inactive are those of the source. Unless noted, the call rests on the fitted dose curve; in most records, active means well fitted curve in the direction sought with a large enough effect; inconclusive means small, poorly fitted or top-dose-only effect, or another doubt; inactive means no such curve, though single readings can be large; an effect the other way counts as inactive or inconclusive.

Assay [1] addresses Glucocorticoid receptor (Homo sapiens) (UniProt P04150). As to the kind of experiment: GR-EFC Redistribution (AID 451; calls by dose curve; further: potency means the concentration at half of the fitted maximal effect). The conditions noted are these: CHO-K1 GR-EFC translocation, beta-gal luminescence, 2 h. The method, boiled down:
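CHO-K1 cells stably expressing nuclear-localized β-gal enzyme acceptor and GR fused C-terminally to the enzyme donor fragment; ligand-driven nuclear translocation restores β-gal by complementation. Compounds titrated up to 46 uM final, 2 h at 37 °C; luminescence read.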

For assay [2], the target named is Mitogen-activated protein kinase 10 (Mus musculus) (UniProt Q61831). The assay is described as follows: JNK3 AlphaScreen Assay (AID 530; active means well fitted curve in either direction with a large enough effect, not every such curve was filed as active;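 further: kinase came from lysate of stimulated human HepG2 cells; on the % scale 0 is the no-effect control and ±100 the full control effect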). The conditions noted are these: JNK3 lysate, c-Jun phosphorylation; series mostly up to 25.6 µM. The method, boiled down: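 Biotinylated GST-cJun(1-79) served as substrate for JNK3 in HepG2 lysates stimulated with IL-1beta and TNF-alpha. ATP was 10 uM final, pH 7.6. Ser73 phosphorylation was quantified by AlphaScreen (680 nm excitation).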
A general note: Alpha assays give light when donor and acceptor beads are brought close together.

A short description of assay [3]: qHTS Assay for Lipid Storage Modulators (AID 1519; calls by dose curve; on activity change, negative = inhibition: on the % scale 0 is the no-effect control and ±100 the full control effect). The conditions noted are these: Drosophila S3 cells, BODIPY lipid droplet/cell ratio, laser cytometry, cells loaded with oleic acid; for activity change, negative = inhibition: at 25.7 µM (top of the series). An outline of the steps:
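Cells seeded at 5,000 per well were treated with compounds over a concentration series and loaded with oleic acid (400 uM, as added). Lipid droplet fluorescence (488 nm excitation, 500-530 nm channel) was read by laser-scanning cytometry and normalized to 20 uM Triacsin C.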
(In general: In qHTS, concentration-response curves come from the screen itself.)

Assay [4] has as its target ATP-dependent 6-phosphofructokinase (Trypanosoma brucei brucei) (UniProt O15648). The assay is described as follows: qHTS Assay to Find Inhibitors of T. brucei phosphofructokinase: hit validation (AID 492961).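 Further: luminescence reports ADP formed as PFK phosphorylates fructose-6-phosphate with ATP; on the % scale 0 is the no-effect control and ±100 the full control effect.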 The conditions noted are these: T. brucei PFK, ADP-Glo luminescence; series mostly up to 24.3 µM. The method, boiled down: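 Reaction: 0.1 M triethanolamine pH 8.0, 5 mM MgCl2, F6P 0.5 mM, ATP 0.1 mM, PFK 1.25 nM, 45 min RT. Read-out: ADP-Glo luminescence. Analysis: concentration-response fits, classed by r2 and efficacy.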

For assay [5], the target named is Luciferin 4-monooxygenase (Photinus pyralis) (UniProt P08659). As to the kind of experiment: Biochemical firefly luciferase enzyme assay for NPC (AID 624030).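 Further: purified P. pyralis luciferase at 10 nM with luciferin and ATP substrate; 0% = DMSO and -100% = full luciferase inhibition by PTC124 control; nearly all actives have a fitted effect of over 70% in size.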 The following applies: purified P. pyralis luciferase, luminescence, 5 min; series mostly up to 24.9 µM. The method, boiled down: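 Counter-screen for direct inhibition of the luciferase enzyme by approved-drug library compounds, run at 10 nM enzyme in 50 mM Tris acetate (final). Luminescence was read within 5 min of enzyme-buffer addition and normalized to PTC124 versus DMSO (0%).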
Luciferin 4-monooxygenase (Photinus pyralis), sequence (P08659 whole entry, looked up): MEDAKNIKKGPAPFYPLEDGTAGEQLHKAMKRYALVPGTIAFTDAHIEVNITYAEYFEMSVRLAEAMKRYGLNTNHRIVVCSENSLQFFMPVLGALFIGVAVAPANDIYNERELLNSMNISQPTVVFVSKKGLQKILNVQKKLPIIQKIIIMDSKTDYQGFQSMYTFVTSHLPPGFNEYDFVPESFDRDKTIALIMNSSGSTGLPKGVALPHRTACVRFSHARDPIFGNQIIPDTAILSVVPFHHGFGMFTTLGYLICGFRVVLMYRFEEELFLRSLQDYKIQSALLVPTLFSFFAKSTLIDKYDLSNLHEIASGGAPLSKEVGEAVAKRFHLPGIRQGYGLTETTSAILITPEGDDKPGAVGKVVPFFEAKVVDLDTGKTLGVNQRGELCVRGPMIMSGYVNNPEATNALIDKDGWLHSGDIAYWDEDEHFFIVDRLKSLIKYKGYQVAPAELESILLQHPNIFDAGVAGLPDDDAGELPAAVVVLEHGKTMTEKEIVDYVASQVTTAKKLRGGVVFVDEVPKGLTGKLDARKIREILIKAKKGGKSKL

A short description of assay [6]: qHTS profiling for inhibitors of Plasmodium falciparum proliferation (AID 504749). Further: potency means the concentration at half of the fitted maximal effect.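 On activity, negative = inhibition: 0% = DMSO vehicle and full inhibition = artemisinin control.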 On all read-outs here: nearly all actives have a fitted effect of over 60% in size. The conditions noted are these: P. falciparum in erythrocytes, SYBR Green DNA, 72 h; for activity, negative = inhibition: at 12.8 µM (top of the series). The method, boiled down:
(§1)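 Fluorescence of SYBR Green-bound parasite DNA, read at 485/535 nm, served as the growth measure. Infected erythrocytes were cultured with compound 72 h; artemisinin (0.29 uM) and DMSO wells defined the normalization range.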

For the next assay, the system named is AS120. The assay is described as above. The conditions noted are these: P. falciparum in erythrocytes, SYBR Green DNA, 72 h; series mostly up to 12.8 µM. An outline of the steps:
as §1

The next assay relates to C2A. Described as above. The following applies: P. falciparum in erythrocytes, SYBR Green DNA, 72 h; series mostly up to 12.8 µM. An outline of the steps: as §1
The test system of another assay is CP191. The assay is described as above. The conditions noted are these: P. falciparum in erythrocytes, SYBR Green DNA, 72 h; series mostly up to 12.8 µM. The method, boiled down:
as §1

The subject of another assay is CP217. The description is as above. The following applies: P. falciparum in erythrocytes, SYBR Green DNA, 72 h; series mostly up to 12.8 µM. An outline of the steps: as §1
A further assay concerns CP305. The description is as above. The conditions noted are these: P. falciparum in erythrocytes, SYBR Green DNA, 72 h; series mostly up to 12.8 µM. The method, boiled down: as §1
A further assay concerns CP329. Described as above. The following applies: P. falciparum in erythrocytes, SYBR Green DNA, 72 h; series mostly up to 12.8 µM. An outline of the steps: as §1
The test system of the next assay is ECU. The assay is described as above. The conditions noted are these: P. falciparum in erythrocytes, SYBR Green DNA, 72 h; series mostly up to 12.8 µM. The method, boiled down: as §1
The next assay has as its system FAB9. The assay is described as above. The following applies: P. falciparum in erythrocytes, SYBR Green DNA, 72 h; series mostly up to 12.8 µM. An outline of the steps:
as §1

In another assay the test system is N140. Described as above. The following applies: P. falciparum in erythrocytes, SYBR Green DNA, 72 h; series mostly up to 12.8 µM. The method, boiled down: as §1
The subject of the next assay is PC15. The description is as above. The following applies: P. falciparum in erythrocytes, SYBR Green DNA, 72 h; series mostly up to 12.8 µM. The method, boiled down:
as §1

The subject of another assay is PC49. Described as above. The conditions noted are these: P. falciparum in erythrocytes, SYBR Green DNA, 72 h; series mostly up to 12.8 µM. An outline of the steps:
as §1

Another assay deals with TAB165. The assay is described as above. The conditions noted are these: P. falciparum in erythrocytes, SYBR Green DNA, 72 h; series mostly up to 12.8 µM. The method, boiled down:
as §1

Assay [7] addresses 3',5'-cyclic-AMP phosphodiesterase 4B (Homo sapiens) (UniProt Q07343). As to the kind of experiment: qHTS Assay for Inhibitors of PDE-IV (AID 607; active means well fitted activation curve with a large enough effect in the main read-out, with a control signal flat, not every such curve was filed as active; further: % of control where 0% means no effect). The conditions noted are these: HEK293 ACTOne CNG channel cells, membrane potential fluorescence; series mostly up to 22.9 µM. An outline of the steps:
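HEK293 ACTOne cells with CNG channel (1000/well), endogenous PDE4; membrane potential dye, compounds up to 22.9 uM final. Fluorescence Ex 535/Em 590; RO 20-1724 (100 uM final) as reference.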

The target of assay [8] is Ubiquitin carboxyl-terminal hydrolase 1 (Homo sapiens) (UniProt O94782). The assay is described as follows: Inhibitors of USP1/UAF1: Pilot qHTS (AID 504865). Further: nearly all actives have a fitted effect of over 35% in size. Further: potency means the concentration at half of the fitted maximal effect.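 On activity change, negative = inhibition: rhodamine fluorescence freed from ubiquitin-rhodamine substrate followed over time; top concentration of the series differs between compounds; on the % scale 0 is the no-effect control and ±100 the full control effect.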 The conditions noted are these: purified USP1/UAF1, Ub-rhodamine cleavage fluorescence; series mostly up to 114 µM. An outline of the steps:
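USP1/UAF1 complex at 1 nM preincubated 15 min at room temperature with compound, then Ub-Rho substrate added at 150 nM final. Fluorescence (480/540 nm) read kinetically in 50 mM HEPES pH 7.8, 0.5 mM EDTA, 1 mM TCEP, 0.1 mg/ml BSA, 0.01% Tween-20.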

[9] abbreviates: measured here: cell count channel max response.
Where [10] appears, read: measured here: lipid channel max response.

Glucocorticoid receptor (Homo sapiens), sequence (P04150 whole entry, looked up, the tested form may be a part): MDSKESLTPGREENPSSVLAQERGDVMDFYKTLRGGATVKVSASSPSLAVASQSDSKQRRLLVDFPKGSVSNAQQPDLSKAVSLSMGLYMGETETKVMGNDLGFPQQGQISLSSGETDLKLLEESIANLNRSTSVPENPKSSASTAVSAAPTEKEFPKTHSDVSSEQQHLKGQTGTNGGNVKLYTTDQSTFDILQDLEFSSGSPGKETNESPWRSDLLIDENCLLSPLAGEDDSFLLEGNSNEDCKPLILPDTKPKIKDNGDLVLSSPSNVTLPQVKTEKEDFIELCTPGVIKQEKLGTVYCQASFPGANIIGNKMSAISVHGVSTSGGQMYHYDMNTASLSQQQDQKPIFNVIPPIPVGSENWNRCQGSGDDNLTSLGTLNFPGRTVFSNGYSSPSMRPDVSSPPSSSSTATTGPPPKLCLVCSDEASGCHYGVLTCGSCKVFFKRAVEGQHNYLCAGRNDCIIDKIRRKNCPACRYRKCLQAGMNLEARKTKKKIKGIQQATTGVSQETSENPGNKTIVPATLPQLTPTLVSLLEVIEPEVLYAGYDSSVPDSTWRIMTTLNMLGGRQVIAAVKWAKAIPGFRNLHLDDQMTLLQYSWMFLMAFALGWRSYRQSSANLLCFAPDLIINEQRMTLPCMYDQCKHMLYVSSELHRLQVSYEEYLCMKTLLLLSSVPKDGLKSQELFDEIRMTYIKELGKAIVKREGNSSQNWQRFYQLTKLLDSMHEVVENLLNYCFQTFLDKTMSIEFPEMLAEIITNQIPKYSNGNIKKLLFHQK
Ubiquitin carboxyl-terminal hydrolase 1 (Homo sapiens), sequence (O94782 whole entry, looked up): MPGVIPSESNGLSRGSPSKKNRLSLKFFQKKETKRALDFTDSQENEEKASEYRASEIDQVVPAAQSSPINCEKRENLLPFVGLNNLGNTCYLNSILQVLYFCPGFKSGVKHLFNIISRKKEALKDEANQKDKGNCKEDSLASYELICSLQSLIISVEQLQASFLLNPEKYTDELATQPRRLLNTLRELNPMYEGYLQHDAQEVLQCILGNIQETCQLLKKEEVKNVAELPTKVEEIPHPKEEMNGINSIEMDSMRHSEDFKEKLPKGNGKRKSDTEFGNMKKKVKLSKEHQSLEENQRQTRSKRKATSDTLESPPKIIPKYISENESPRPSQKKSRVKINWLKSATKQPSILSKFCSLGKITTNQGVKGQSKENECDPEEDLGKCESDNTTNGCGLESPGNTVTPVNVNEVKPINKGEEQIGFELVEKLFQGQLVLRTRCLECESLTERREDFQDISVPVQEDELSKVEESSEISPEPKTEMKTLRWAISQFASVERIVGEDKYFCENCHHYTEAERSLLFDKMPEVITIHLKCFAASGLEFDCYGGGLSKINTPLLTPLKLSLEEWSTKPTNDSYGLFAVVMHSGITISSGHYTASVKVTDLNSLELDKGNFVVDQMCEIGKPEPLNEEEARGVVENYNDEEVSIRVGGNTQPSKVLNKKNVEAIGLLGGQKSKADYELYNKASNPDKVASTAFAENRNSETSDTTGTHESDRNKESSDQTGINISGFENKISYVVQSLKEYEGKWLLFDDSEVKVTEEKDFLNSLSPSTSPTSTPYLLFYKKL
3',5'-cyclic-AMP phosphodiesterase 4B (Homo sapiens), sequence (Q07343 whole entry, looked up): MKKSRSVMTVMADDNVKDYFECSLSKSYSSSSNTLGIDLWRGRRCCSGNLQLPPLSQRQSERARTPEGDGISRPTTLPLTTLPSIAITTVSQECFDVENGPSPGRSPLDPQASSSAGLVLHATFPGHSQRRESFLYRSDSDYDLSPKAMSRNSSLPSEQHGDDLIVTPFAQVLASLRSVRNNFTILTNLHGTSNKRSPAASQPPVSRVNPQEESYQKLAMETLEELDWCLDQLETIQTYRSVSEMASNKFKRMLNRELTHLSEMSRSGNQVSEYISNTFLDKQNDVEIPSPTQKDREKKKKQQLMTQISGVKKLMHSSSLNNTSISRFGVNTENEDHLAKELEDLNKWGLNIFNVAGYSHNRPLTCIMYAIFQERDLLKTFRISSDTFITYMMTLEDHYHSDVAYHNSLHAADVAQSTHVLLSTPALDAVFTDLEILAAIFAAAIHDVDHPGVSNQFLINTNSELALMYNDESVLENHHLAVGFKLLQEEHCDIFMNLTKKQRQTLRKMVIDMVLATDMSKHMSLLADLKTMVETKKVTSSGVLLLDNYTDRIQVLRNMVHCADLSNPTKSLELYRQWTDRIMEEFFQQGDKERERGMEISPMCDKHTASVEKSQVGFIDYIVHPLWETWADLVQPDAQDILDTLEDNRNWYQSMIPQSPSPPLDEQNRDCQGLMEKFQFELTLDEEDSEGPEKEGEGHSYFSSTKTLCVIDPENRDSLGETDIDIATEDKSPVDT
ATP-dependent 6-phosphofructokinase (Trypanosoma brucei brucei), sequence (O15648 whole entry, looked up): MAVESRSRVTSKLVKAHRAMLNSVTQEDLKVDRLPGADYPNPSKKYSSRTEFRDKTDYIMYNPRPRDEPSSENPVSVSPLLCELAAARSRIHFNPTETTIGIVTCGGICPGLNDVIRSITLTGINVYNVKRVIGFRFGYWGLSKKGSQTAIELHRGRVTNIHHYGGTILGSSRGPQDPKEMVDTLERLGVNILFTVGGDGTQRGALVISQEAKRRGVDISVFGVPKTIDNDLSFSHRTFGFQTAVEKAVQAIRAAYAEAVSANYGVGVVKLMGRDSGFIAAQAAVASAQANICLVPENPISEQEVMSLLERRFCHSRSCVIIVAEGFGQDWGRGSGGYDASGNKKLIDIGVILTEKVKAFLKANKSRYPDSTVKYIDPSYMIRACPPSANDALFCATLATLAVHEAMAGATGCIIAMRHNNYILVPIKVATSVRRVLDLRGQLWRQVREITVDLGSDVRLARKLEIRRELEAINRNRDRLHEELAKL

With `COc1ccc2c(c1)N(C[C@@H](C)CN(C)C)c1ccccc1S2`, in assay [1], the Potency was > 20.6 µM (inactive). Further, the Potency entry (in assay [2]; in assay [5]; with AS120; in the assay on C2A; in the assay on CP191; in the assay on CP217) was “inactive” each time. Besides, the Potency entry in the assay with CP305, in the assay with CP329, with ECU, in the assay with FAB9, in the assay on N140 and in the assay with PC15 was “inactive” in each case. Besides, the Potency entry with PC49 and with TAB165 was “inactive” in each case. Moreover, in [3], the activity change, negative = inhibition is -4.01% (inactive). For the same compound, the figures for the max response in [3] (setting [9]) and in assay [3] (setting [10]) were -9.35% and -12.9%, respectively. In addition, the compound was classed as inactive in assay [4]. Besides, the activity, negative = inhibition in assay [6] (parasite line A) is 2.81% (inactive); in assay [6] (parasite line B), -1.87% (inactive).

Take `CO[C@@H]1CC[C@@]2(C)[C@@H](CC[C@@]3(C)[C@H]2CC=C2[C@H]4CC(C)(C)[C@H](O)[C@@H](OC(C)=O)[C@]4(CO)[C@H](O)C[C@]23C)[C@@]1(C)CO` (tested in a mixture with another compound): the Potency in assay [1] was > 20.6 µM (inactive). The Potency entry in assay [2] and in [8] was “inactive” throughout. Besides, the outcome in assay [7] was inactive. Further, in [3], the activity change, negative = inhibition is 0.0322% (inactive). The max response came out at 6.28% in assay [3] (setting [9]) and 7.61% in [3] (setting [10]).

Turning to `CCC(C)(C)C(=O)O[C@@H]1C[C@H](C)C=C2C=C[C@H](C)[C@@H](CC[C@H]3C[C@@H](O)CC(=O)O3)[C@H]21`, the Potency in assay [1] was > 20.6 µM (inactive). For the same compound, the Potency entry (in assay [2]; in assay [5]; in the assay on AS120; with C2A; with CP191; in the assay with CP217) was “inactive” throughout. For the same compound, the Potency result in the assay with CP305, in the assay on CP329, with ECU, in the assay on FAB9, in the assay with N140 and in the assay with PC15 was “inactive” throughout. Moreover, the Potency result with PC49 was “inactive”. In assay [3], the activity change, negative = inhibition was -9.23% (inactive). For the same compound, the max response in assay [3] (setting [9]) is -10.9%; in [3] (setting [10]), -20.7%. The compound was called inactive in assay [4]. Besides, in [6] (parasite line A), the activity, negative = inhibition is -15.1% (inactive).

On to `COc1cc(N[C@@H](C)CCCN)c2ncccc2c1`, for which the Potency entry in assay [2] and in assay [5] was “inactive” throughout. For the same compound, the compound was called inactive in [7] and in assay [4]. Moreover, the activity change, negative = inhibition in assay [3] was -1.31% (inactive). In addition, the max response in [3] (setting [9]) is -0.938%; in assay [3] (setting [10]) it was -2.77%. The Potency in assay [8] was 3980 nM (active); in [6] (parasite line A), 1580 nM (active); in assay [6] (parasite line B), 2820 nM (active); in the assay with AS120 it was 794 nM (active); in the assay on C2A, 2820 nM (active); in the assay with CP191, 1000 nM (active). Further, the Potency with CP217 is 1120 nM (active); with CP305, 1810 nM (active); in the assay with CP329, 3610 nM (active); in the assay with ECU, 1000 nM (active); in the assay with FAB9 it was 891 nM (active); in the assay with N140 it was 2820 nM (active). The Potency was 1000 nM (active) with PC15, 2240 nM (active) with PC49 and 891 nM (active) in the assay with TAB165.

In the case of `N[C@H](Cc1cc(I)c(Oc2cc(I)c(O)c(I)c2)c(I)c1)C(=O)O`, the Potency in assay [1] was > 20.6 µM (inactive). In addition, the Potency entry in [2] and in assay [8] was “inactive” throughout. Further, the compound was called inactive in [7]. Also, the activity change, negative = inhibition in assay [3] was 1.16% (inactive). In addition, the figures for the max response in assay [3] (setting [9]) and in assay [3] (setting [10]) were 20.1% and 21%, respectively.

For the compound `C1CCN2C[C@@H]3C[C@@H](CN4CCCC[C@H]34)[C@H]2C1`, the Potency in [1] is > 20.6 µM (inactive) and > 46 µM (inactive). Moreover, the Potency result (in [2]; in [8]; in [5]; in the assay with AS120; in the assay with C2A; with CP191) was “inactive” in each case. Moreover, the Potency result with CP217, in the assay on CP305, in the assay on CP329, with ECU, with FAB9 and in the assay on N140 was “inactive” in each case. Besides, the Potency entry in the assay with PC15, in the assay on PC49 and in the assay with TAB165 was “inactive” each time. For the same compound, the compound was called inactive in assay [7] and in assay [4]. Besides, the activity change, negative = inhibition in assay [3] was -1.82% (inactive). The max response in [3] (setting [9]) is -3.93%; in assay [3] (setting [10]) it was -5.58%. In addition, the activity, negative = inhibition in assay [6] (parasite line A) was 5.24% (inactive); in [6] (parasite line B), 14.7% (inactive).
